From PubChem
Rows were chosen to be rich in hits. Some 6.1% of all compounds tested hit in one or more screens of this group.
D3 antag: D3 dopamine receptor (human) antagonism; max response, negative = inhibition, %; D3R cells, DiscoveRx beta-arrestin luminescence, antagonist mode; active compounds read low; 360,000 tested, 2.5% active; in the data active = max response below about -50%; inconclusive = no clear call, values can overlap the other calls; also: % is scaled to controls: 0 for no effect and ±100 for the full control effect
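Cells plated overnight at 1500 cells/well, then exposed to library compounds with dopamine controls for 90 minutes at 37 degrees C. DiscoveRx reagent added for 30–60 minutes at room temperature; luminescence read, quantitative HTS format.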
D1 antagonist: human D1 dopamine receptor antagonism; P21728; HEK293 TREx D1 cells, calcium flux, dopamine EC80; active compounds read low; AID 504652; 360,000 tested, 3.2% active; activity change, negative = inhibition, % at 10 µM; in the data active = activity change below about -30%; also: % is scaled to controls: 0 for no effect and ±100 for the full control effect
Target sequence (P21728 whole entry, looked up): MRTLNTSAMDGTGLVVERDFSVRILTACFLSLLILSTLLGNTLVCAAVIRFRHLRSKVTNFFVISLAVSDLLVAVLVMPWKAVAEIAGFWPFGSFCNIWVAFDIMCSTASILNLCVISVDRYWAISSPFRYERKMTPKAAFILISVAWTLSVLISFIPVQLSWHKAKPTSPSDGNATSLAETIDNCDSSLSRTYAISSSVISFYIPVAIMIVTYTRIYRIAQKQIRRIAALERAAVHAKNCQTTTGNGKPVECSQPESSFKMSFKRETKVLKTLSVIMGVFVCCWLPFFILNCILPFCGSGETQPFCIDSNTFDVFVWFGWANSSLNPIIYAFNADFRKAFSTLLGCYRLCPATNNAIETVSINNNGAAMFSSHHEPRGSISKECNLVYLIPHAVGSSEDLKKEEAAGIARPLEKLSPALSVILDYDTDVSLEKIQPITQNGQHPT
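Tetracycline-induced HEK293 Trex D1 cells, force-coupled to calcium, dye-loaded; compounds added and read 180 s, then EC80 dopamine added and calcium flux tracked kinetically another 180 s.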
D1 potentiator: enhances dopamine response at the human D1 receptor; P21728; HEK293 TREx D1 cells, calcium flux, dopamine EC20 potentiation; potentiation, % at 10 µM; 360,000 tested, 0.036% active; AID 504651; in the data active = potentiation above about 30%; also: 0% is about no effect
D1 agonist: human D1 receptor agonism. P21728. HEK293 T-REx D1 cells, calcium flux, agonist mode. activation, % at 2 µM. 360,000 tested, 1% active; in the data active = activation above about 30%; also: 0% is about no effect
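Tetracycline-induced HEK293 TREx D1 cells, force-coupled to calcium signalling, were dye-loaded with a no-wash calcium kit. Compound was pin-added after a 10 s baseline. Fluorescence was read kinetically at 1 cycle/s for 180 s, with calcium rises flagged as agonism.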
DRD3 agonist: agonists of human D3 dopamine receptor; P35462; D3R DiscoveRx beta-arrestin cells, luminescence, 90 min; max activation, %; 410,000 tested, 0.58% active; AID 652048; in the data active = max activation above about 30%; also: 0% is about no effect
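Cells at 1500/well, incubated overnight, then treated with pinned compounds (dopamine as control) for 90 min at 37 degrees C. DiscoveRx reagent added for 30 - 60 minutes at room temperature; luminescence read.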
Starred values were filed as active, the others as inactive; ? = inconclusive; . = no result given.

SMILES | D3 antag | D1 antagonist | D1 potentiator | D1 agonist | DRD3 agonist
COc1ccc(/C=N/NC(=O)CCn2c3ccccc3c3ccccc32)cc1OC | 0 | 0 | 3 | 11 | -2
Cc1ccc([C@@H]2CC=C(C(=O)O)[C@H](c3ccc(Cl)cc3)N2S(=O)(=O)c2ccccc2C)cc1 | -61* | . | . | . | -44
Cc1cccc(C(=O)N2CCc3cc(-c4nc(NC(=O)CN5CCCC5)sc4C)ccc32)c1 | 15 | -2 | -6 | 5 | -4
N/C(CC(=O)NC1CCCCC1)=N\OCC(=O)Nc1ccc(Cl)c(Cl)c1 | -3 | -94* | -1 | 5 | 0
O=C(CSc1nnc(C2CC2)n1C1CC1)c1ccc(Br)s1 | -65* | . | . | . | 0
COc1cc([C@@H]2c3cc4c(cc3C(O[C@@H]3O[C@@H]5CO[C@@H](C)O[C@H]5[C@H](O)[C@H]3O)C3COC(=O)[C@@H]32)OCO4)cc(OC)c1OP(=O)(O)O (stereo not given in full) | . | . | . | . | -6
CN=c1scc(-c2cccs2)n1/N=C/c1ccccc1O | 28 | -14 | 1 | -1 | 3
CC1Sc2ccccc2N(Cc2ccccc2)C1=O (stereo not given) | 13 | . | . | . | 2
CC(C)(C)OC(=O)CNC(=O)c1[nH]cnc1C(=O)NCCCCCN | 7 | 1 | -1 | 3 | 1
O=C(CN1CCN(c2ccccc2F)CC1)N1CCc2ccccc21 | -54* | 5 | -2 | 2 | -12
CN(CC(=O)Nc1ccc(Cl)c(C(F)(F)F)c1)C(=O)c1cccs1 | 7 | -51* | -10 | 12 | -3
O=C(Cn1cnc2ccccc21)OCC(=O)N1CCCc2ccccc21 | 35 | -61* | -1 | 8 | 2
COc1ccc(-c2noc(-c3ccc(NCc4ccco4)c([N+](=O)[O-])c3)n2)cc1OC | . | -41* | 1 | -1 | 12
CC1CCN(CCc2nc3cc(NC(=O)COc4ccccc4)ccc3n2C)CC1 | -71* | 7 | 1 | 2 | -15
COc1ccc(CC2(CO)CCN(C(C)COc3ccccc3)CC2)cc1 (stereo not given) | ? | 0 | -3 | 0 | 18
CC(C)(C)[C@@H]1COC(=O)[C@H](Cc2ccc(F)cc2)C/C=C\C[C@@H](CC(=O)N(CCO)Cc2ccccc2)C(=O)N1 | 28 | . | . | . | 42*
O=C(NCc1cccnc1)C1CCN(S(=O)(=O)c2cccs2)CC1 | -5 | 9 | -5 | 1 | 14
C#Cc1ccc([C@H]2C=C(C(=O)OCC=C)O[C@@H](OCC)[C@@H]2CCCO)cc1 | 64 | -16 | -6 | 1 | 62*
Cc1ccc(NC(=O)c2c(C)oc3ccc(O)c(CN4CCCCC4)c23)cc1 | . | 9 | 1 | -2 | 4
CC(=O)Nc1ccc(S(=O)(=O)N(C)CC(=O)NC2CCCCCCC2)cc1 | -9 | . | . | . | -10
COc1ccc(NC2=NCCCCC2)cc1 | 19 | 2 | 1 | 1 | -2
O=C(COc1ccc2ccccc2c1)Nc1ccc(Cc2ccncc2)cc1 | -16 | -34* | -8 | 27 | -9
CCn1c2c(c(=O)n3ncc(C(=O)Nc4ccc(OC(F)(F)F)cc4)c13)CN(Cc1ccc(OC)cc1)CC2 | . | -2 | 4 | 8 | 23
NS(=O)(=O)c1ccc(NC(=O)Nc2cccc(Cl)c2)cc1 | -4 | -32* | -10 | 1 | -4
NC(=S)Nc1cc2ccccc2c2ccccc12 | -64* | 7 | -7 | 3 | -3
SMILES | D3 antag | D1 antagonist | D1 potentiator | D1 agonist | DRD3 agonist
COc1cccc(CNC(=O)CCn2c(=O)c3cccn3c3cccnc32)c1OC | . | 0 | 0 | 1 | -8
CSCCC(NC(=O)c1ccc(Cl)cc1Cl)C(=O)N(C)Cc1nc2ccccc2c(=O)[nH]1 (stereo not given) | -51* | -20 | -5 | 3 | -8
O=C(Nc1ccccc1)Nc1ccc2snnc2c1 | -14 | -52* | -5 | 25 | 0
O=C1NC[C@@H](c2ccccc2)OC(=O)[C@H](Cc2ccc(F)cc2)C/C=C\C[C@@H]1CC(=O)N(CCO)Cc1ccccc1 | -67* | . | . | . | -34
O=C1NC[C@@H](CCCCN2C[C@H](Cc3ccc(O)cc3)N(CC3CCCCC3)C(=O)C2=O)N(Cc2ccccc2)C1=O | -75* | . | . | . | -15
COc1cc(NC(=O)COC(=O)C2CC2)c(C)cc1[N+](=O)[O-] | -1 | 7 | -5 | 4 | -3
Cc1cc(=O)c(C(=O)O)cn1Nc1ccc(Cl)cc1 | -53* | -3 | 2 | 3 | 2
COCCNC(=O)C1CCCN(C(=O)c2ccnc(Cl)c2)CC1 (stereo not given) | 16 | . | . | . | 4
Nc1cc(C(=O)O)c(N)c2c1C(=O)c1ccccc1C2=O | -55* | -11 | 1 | 4 | -8
O=C(COc1ccccc1)Nc1ccc2nc(SCCOc3ccccc3)sc2c1 | . | -31* | 3 | 7 | -7
Cc1cc(C=O)c(C)n1-c1ccc(Oc2ccc([N+](=O)[O-])cn2)cc1 | -5 | -53* | -3 | 22 | 0
COC(=O)C1=C(C)NC(C)=C(C(=O)OCCN2CCN(C(c3ccccc3)c3ccccc3)CC2)C1c1cccc([N+](=O)[O-])c1 (stereo not given) | . | . | . | . | -27
O=C(O)c1ccc(CN2C[C@@H](CO)O[C@@H](n3cnc4c(N5CCOCC5)ncnc43)C2)cc1 | 0 | . | . | . | -2
Cc1oc(-c2cccc(Cl)c2)nc1CN1CCCC(C(=O)NCc2ccc(Cl)cc2)C1 (stereo not given) | . | -2 | -3 | 5 | -10
COc1cc(NC(=S)NCCC(c2ccccc2)c2ccccc2)c(OC)cc1Cl | -11 | 0 | 4 | 3 | 0
CCn1c(C)nc2cc(C(=O)OC(C(F)(F)C(F)F)C(F)(F)C(F)F)ccc21 | 76 | -37* | -3 | 17 | 8
O=C(Oc1ccc(/C=N/Nc2ccccc2)cc1)c1ccccc1 | -28 | . | . | . | -2
Cc1ccc2nc(Nc3nc(-c4ccccc4)cc(=O)[nH]3)nc(C)c2c1 | -2 | 21 | -6 | 1 | 2
c1ccc(-c2csc(Nc3cccnc3)n2)nc1 | ? | -31* | -5 | 0 | -21
COc1cc(OC)c(C2C=C(c3ccc(C)cc3)Nc3c(C(=O)Nc4ccccc4)cnn32)cc1OC (stereo not given) | . | -45* | -6 | 3 | -5
O=C(CSCc1c(F)cccc1Cl)Nc1cccnc1 | 1 | 0 | -8 | 9 | -1
Cc1ccsc1C(=O)Nc1ccc(OCc2ccccc2)cc1 | -23 | -17 | -2 | 4 | 5
O=C(COc1ccc2c3c(c(=O)oc2c1)CCCC3)NCCCN1CCOCC1 | -6 | -30* | -9 | 9 | -7
Cc1ccc([N+](=O)[O-])cc1NC(=O)Nc1ccc(S(N)(=O)=O)cc1 | -3 | -79* | -18 | 7 | 0
